RGS16-Gao = modulates binding between human RGS16 and Galphao | 0.38% of 220,000 active | binding response (% of control), % at 10 µM | O15492+P09471 | bead-based flow cytometry RGS16-Galphao binding, fluorescence; actives lie on both sides;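 further: Galphao activated by GDP with aluminum fluoride before binding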
Target sequence (O15492 whole entry, looked up): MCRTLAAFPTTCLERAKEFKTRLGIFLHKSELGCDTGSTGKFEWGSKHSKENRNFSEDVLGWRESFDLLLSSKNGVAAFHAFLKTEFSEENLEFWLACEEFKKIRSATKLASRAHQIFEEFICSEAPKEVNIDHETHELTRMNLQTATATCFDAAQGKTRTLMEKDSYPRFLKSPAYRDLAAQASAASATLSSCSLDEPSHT
Target sequence (P09471 whole entry, looked up): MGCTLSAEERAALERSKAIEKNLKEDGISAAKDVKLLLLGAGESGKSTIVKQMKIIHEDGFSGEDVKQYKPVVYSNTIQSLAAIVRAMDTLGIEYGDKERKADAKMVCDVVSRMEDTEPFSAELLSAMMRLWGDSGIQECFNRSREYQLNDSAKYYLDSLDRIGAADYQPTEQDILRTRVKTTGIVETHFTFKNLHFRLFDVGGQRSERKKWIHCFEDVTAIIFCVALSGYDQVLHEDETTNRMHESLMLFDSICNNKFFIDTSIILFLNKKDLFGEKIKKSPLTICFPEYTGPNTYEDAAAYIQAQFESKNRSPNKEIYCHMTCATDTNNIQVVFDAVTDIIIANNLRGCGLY
Avidin bead fluor = avidin bead compound fluorescence profile; Avidin beads, compound fluorescence 488/530 nm, flow cytometry; stronger effect = higher value; fluorescence (KMESF) at 10 µM; 0.38% of 220,000 active; AID 1775; in the data active means fluorescence above about 47
RGS7-Gao = human RGS7-Galphao interaction regulation | P09471 | Multiplexed bead flow cytometry, RGS7-Galphao binding; actives lie on both sides | binding response (% of control), % at 10 µM | 0.35% of 220,000 active | AID 1439; in the data active means binding response below about 49% or above about 150%; inconclusive means no clear call, values can overlap the other calls; inactive means in between;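 further: fluorescent Galphao held in activated GDP-AlF4 state binding bead-coupled RGS7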
RGS4-Gao reg = human RGS4-Galphao interaction regulation; 0.33% of 220,000 active; Multiplexed bead flow cytometry, RGS4-Galphao binding; actives lie on both sides; P09471; binding response (% of control), % at 10 µM; in the data active means binding response below about 49% or above about 150%; inactive means in between;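 further: fluorescent Galphao activated with aluminum fluoride binding bead-coupled RGS4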
RGS8-Gao = modulates binding of RGS8 to human Galphao | P09471 | AID 1423 | response (percent of control binding), % at 10 µM | 0.34% of 220,000 active | multiplexed bead flow cytometry; actives lie on both sides; in the data active means response below about 60% or above about 140%; inactive means in between;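 further: Galphao activated as the GDP aluminium fluoride complex binding bead-coupled RGS8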
GSH bead fluor = GSH bead compound fluorescence profile; GSH beads flow cytometry, compound fluorescence 488/530 nm; stronger effect = higher value; fluorescence (KMESF) at 10 µM; 0.25% of 190,000 active; AID 1776; in the data active means fluorescence above about 89;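 further: glutathione beads carrying GST-tagged Bcl family fusion proteins plus one bare bead set; values are compound well signal with DMSO vehicle wells as background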
RGS-Gao = modulates binding between human RGS4 and Galphao; shares compounds with RGS16-Gao; multiplexed bead flow cytometry, RGS–Galpha-o binding; RGS4–Galpha-o binding response, % at 10 µM; 99% of 1,600 active;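 further: fluorescently labeled Galpha-o bound to GDP with aluminium fluoride binding biotinylated RGS beads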
Avidin counter = interferes with biotinylated probe binding to avidin beads; 1,700 tested, under 10 active; AID 1783; streptavidin beads, fluorescein-biotin binding, flow cytometry; inhibition, % at 10 µM; shares compounds with RGS16-Gao;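 active means inhibition above 50%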;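 further: median green fluorescence of gated singlet beads compared with DMSO control wells; 0% = DMSO wells and 100% = complete loss of bead fluorescence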
RGS8-Gao confirm = RGS8-Galphao interaction regulation, single point confirmation. shares compounds with RGS16-Gao. bead-based flow cytometry RGS8-Galphao binding, fluorescence; actives lie on both sides. binding response (% of control), % at 10 µM. 3% of 1,700 active. AID 1836; in the data active means binding response below about 72% or above about 130%; inactive means in between;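 further: Galphao activated as GDP AlF4 complex before binding bead RGS8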
RGS7-Gao single = confirmation of regulators of human RGS7-Galphao interaction; shares compounds with RGS16-Gao; 7.8% of 1,700 active; response (percent of control binding), % at 10 µM; bead-based flow cytometry RGS7-Galphao binding; actives lie on both sides; in the data active means response below about 75% or above about 130%; inactive means in between;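 further: fluorescent Galphao activated with GDP and aluminum fluoride binding bead-coupled RGS7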
RGS16-Gao conf = RGS16-Galphao interaction regulation, single point confirmation. 4% of 1,700 active. response (% of control binding), % at 10 µM. shares compounds with RGS16-Gao. bead-based flow cytometry, RGS16-Galphao binding; actives lie on both sides. AID 1838; in the data active means response below about 74% or above about 130%; inactive means in between;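 further: Galphao activated as the GDP aluminium fluoride complex binding bead-coupled RGS16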
RGS4-Gao single = confirmation of regulators of human RGS4-Galphao interaction | binding response (% of control), % at 10 µM | AID 1840 | 4% of 1,700 active | shares compounds with RGS16-Gao | RGS4-Galphao binding, multiplexed bead flow cytometry; actives lie on both sides; in the data active means binding response below about 74% or above about 130%; inactive means in between
RGS19-Gao single = confirmation of regulators of human RGS19-Galphao interaction; response (percent of control binding), % at 10 µM; shares compounds with RGS16-Gao; AID 1841; 5% of 1,700 active; bead-based flow cytometry RGS19-Galphao binding; actives lie on both sides; in the data active means response below about 50% or above about 160%; inactive means in between;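 further: 100% = no compound control and 0% = blank background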
* = called active by the depositor; ? = inconclusive; nt = no result shown; [ ] = dose if it differs, or a comment. Rows were chosen to be rich in hits. Some 1.2% of all compounds tested hit in one or more screens of this group. Unless noted, how the calls were made is not given here.

SMILES	RGS16-Gao	Avidin bead fluor	RGS7-Gao	RGS4-Gao reg	RGS8-Gao	GSH bead fluor	RGS-Gao	Avidin counter	RGS8-Gao confirm	RGS7-Gao single	RGS16-Gao conf	RGS4-Gao single	RGS19-Gao single
CC1=NN(C(C#N)c2ccc(F)cc2)C(C)(C)C1 (configuration not stated)	45.1	4	43.6*	49.8*	57.9*	16	nt	-0.1	104.2	110.8	106.7	109.2	102.7
N#CCCC(CCC#N)C1=NCCc2ccccc21	110.1	3	?	113.6	105.3	nt	nt	nt	nt	nt	nt	nt	nt
CC(C)(C)c1ccc(N2C(=O)CSC2c2cccnc2)cc1 (configuration not stated)	100.1	6	?	99.6	99.4	nt	nt	nt	nt	nt	nt	nt	nt
CC1CCCC(C)N1C(=O)CN1C(=O)C(C)(C)Oc2ccc(C(=O)NC3CCCCC3)cc21 (configuration not stated)	2.8	4	91.3	108.4	nt	54	nt	-1.2	100.4	100.5	101.3	98.4	91.9
CCCNC(=O)Cn1sc2nc(C)cc(C)c2c1=O	15.5*	2	?	78.2	60.0	nt	78.2*	0.0	52.2*	69.5*	9.1*	73.3*	3.9*
O=S(=O)(c1cccc(F)c1)N1CCCN(c2ccc(C(F)(F)F)cn2)CC1	102.4	8	?	107.0	102.2	nt	nt	nt	nt	nt	nt	nt	nt
Cc1ccc(-n2ncc3c(=O)[nH]c(SCC(=O)N4CCC(C)CC4)nc32)cc1C	184.6*[activator]	7	114.1	112.0	122.9	19	112.0*	2.9	97.5	98.9	100.3	99.0	98.5
CCCC(=O)Nc1cccc(NC(=O)c2cccc([N+](=O)[O-])c2C)c1	205.3*[activator]	16	108.6	110.4	121.0	10	110.4*	-0.7	96.3	94.9	92.7	94.0	84.7
CC[n+]1c(/C=C/C=C/N(C(C)=O)c2ccccc2)sc2ccccc21	149.9	nt	148.6	14.0*	98.0	25	nt	-3.3	117.1	243.5*[activator]	153.4*[activator]	162.8*[activator]	278.4*[activator]
COC(=O)C(NC(=O)c1ccccc1)=C(C)C	107.1	21	110.2	101.2	100.8	14	nt	nt	nt	nt	nt	nt	nt
COc1ccccc1NC(=O)Cn1nnc(-c2ccccc2NC(=O)c2ccco2)n1	nt	nt	nt	nt	nt	10	nt	-1.0	103.3	103.3	103.0	105.4	101.2
Oc1ccc(N=Cc2ccc(O)c(O)c2)cc1	-0.5	2	49.0*	58.8	60.9	6	58.8*	-3.1	89.0	85.8	88.0	89.0	80.8
CCC(CO)NCCNC(CC)CO (configuration not stated)	-120.3	10	61.1	27.0*	86.5	11	nt	0.8	99.2	89.4	97.7	94.6	79.2
Cc1ccc(-n2ncc3c(=O)[nH]c(SCC(=O)N4CCCC4)nc32)cc1C	106.4	7	101.6	101.7	103.2	18	nt	nt	nt	nt	nt	nt	nt
COc1cc(CC(=O)N2CCc3ccccc32)cc(OC)c1OC	nt	nt	nt	146.1	nt	44	nt	2.1	99.7	99.1	98.3	97.5	98.0
C/C(=N/NC(=O)c1ccc(C)nc1)c1ccc2c(c1)CCCC2	110.1	8	100.6	102.5	103.9	13	nt	nt	nt	nt	nt	nt	nt
COc1cc(/C=C2\SC(=O)N(CCN)C2=O)ccc1OS(=O)(=O)c1cc(C)ccc1C	98.0	8	?	103.3	102.7	16	nt	nt	nt	nt	nt	nt	nt
